Experimental data from PubChem BioAssay (EPA / NIEHS).
Calls of active or inactive are those of the source. How the source made its calls: active means hit-call score of the fitted dose curve at least 0.9, where 1 is the maximum; inactive means score below 0.9.

What was measured:
Settings in all cases: mRNA level, 48 h; actives raise or lower the signal
[1] = read-out: ABC Transporter (ABCB11), ABCB11 (gene 8647); assay: LTEA_HepaRG_ABCB11: Life Technologies and Expression Analysis (LTEA) Assay for ABC Transporter (ABCB11) using HepaRG (AID 2283463)
Procedure, shortened: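 HepaRG, 48 h exposure, 8-pt half-log CRC top 100 uM, 0.5% DMSO vehicle, duplicates. Readout: TaqMan qRT-PCR of ABCB11 mRNA, housekeeping-normalized (ACTB/GAPDH/POLR2A). Bidirectional fit vs DMSO baseline.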

[2] = read-out: ABC Transporter (ABCC2), ABCC2 (gene 1244); assay: LTEA_HepaRG_ABCC2: Life Technologies and Expression Analysis (LTEA) Assay for ABC Transporter (ABCC2) using HepaRG (AID 2283464)
Procedure, shortened: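 qRT-PCR (TaqMan, Fluidigm array) read-out of ABCC2 mRNA, normalized to three housekeeping genes. Differentiated HepaRG cells were treated 48 h in serum-free induction medium with 8-point half-log series from 100 uM in 0.5% DMSO; curves fitted bidirectionally relative to DMSO.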

[3] = read-out: Broad substrate specificity ATP-binding cassette transporter ABCG2 (Homo sapiens) (UniProt Q9UNQ0); assay: LTEA_HepaRG_ABCG2: Life Technologies and Expression Analysis (LTEA) Assay for ABC Transporter (ABCG2) using HepaRG (AID 2283465)
Procedure, shortened: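 HepaRG, 48 h exposure, 8-pt half-log series from 100 uM, 0.5% DMSO vehicle, duplicates. Readout: ABCG2 transcript by qRT-PCR (Fluidigm array), housekeeping-normalized; bidirectional curve fit relative to DMSO baseline.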

[4] = read-out: ATP-citrate lyase (ACLY), ACLY (gene 47); assay: LTEA_HepaRG_ACLY: Life Technologies and Expression Analysis (LTEA) Assay for ATP-citrate lyase (ACLY) using HepaRG (AID 2283466)
Procedure, shortened: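 qRT-PCR readout of ACLY transcript after 48 h chemical treatment of HepaRG cells; expression normalized to three housekeeping genes. Eight-point half-log series, highest 100 uM, 0.5% DMSO vehicle. Gain or loss fitted against DMSO baseline.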

[5] = read-out: Peroxisomal acyl-coenzyme A oxidase 1 (ACOX1) gene, ACOX1 (gene 51); assay: LTEA_HepaRG_ACOX1: Life Technologies and Expression Analysis (LTEA) Assay for Peroxisomal acyl-coenzyme A oxidase 1 (ACOX1) gene using HepaRG (AID 2283467)
Procedure, shortened: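 HepaRG, 48 h chemical exposure, 8-pt half-log series from 100 uM top, 0.5% DMSO vehicle, duplicates. Readout: ACOX1 mRNA by Fluidigm qRT-PCR, housekeeping-normalized; bidirectional fit vs DMSO baseline.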

[6] = read-out: Alkaline Phosphatase, Placental (ALPP) gene, ALPP (gene 250); assay: LTEA_HepaRG_ALPP: Life Technologies and Expression Analysis (LTEA) Assay for Alkaline Phosphatase, Placental (ALPP) gene using HepaRG (AID 2283468)
Procedure, shortened: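 qRT-PCR readout of ALPP mRNA (Fluidigm TaqMan), normalized to ACTB/GAPDH/POLR2A, after 48 h chemical exposure of HepaRG cells; 8-point half-log series, top 100 uM, 0.5% DMSO vehicle. Bidirectional curve fit versus DMSO baseline.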

[7] = read-out: Bcl-2 (BAD) gene, BAD (gene 572); assay: LTEA_HepaRG_BAD: Life Technologies and Expression Analysis (LTEA) Assay for Bcl-2 (BAD) gene using HepaRG (AID 2283469)
Procedure, shortened: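 HepaRG, 48 h exposure, 8-pt half-log curve from 100 uM in 0.5% DMSO, duplicates. Readout: TaqMan qRT-PCR for BAD mRNA, housekeeping-normalised (ACTB/GAPDH/POLR2A); gain or loss fitted against DMSO baseline.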

[8] = read-out: Bcl-2 (BAX) gene, BAX (gene 581); assay: LTEA_HepaRG_BAX: Life Technologies and Expression Analysis (LTEA) Assay for Bcl-2 (BAX) gene using HepaRG (AID 2283470)
Procedure, shortened: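 Gene expression measured by Fluidigm qRT-PCR with three housekeeping genes for normalisation. HepaRG cells, plated 48 h beforehand, treated 48 h at up to 100 uM (8-point, half-log) in 0.5% DMSO. Bidirectional fitting versus DMSO.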

[9] = read-out: adenosine kinase (ADK) gene, ADK (gene 132); assay: LTEA_HepaRG_ADK: Life Technologies and Expression Analysis (LTEA) Assay for adenosine kinase (ADK) gene using HepaRG (AID 2283471)
Procedure, shortened: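 ADK expression quantified by qRT-PCR, normalised to three housekeeping genes, after 48 h exposure of HepaRG cells to eight concentrations (top 100 uM, half-log steps, duplicate, 0.5% DMSO). Up- or down-regulation fitted relative to vehicle.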

[10] = read-out: Alpha-fetoprotein (AFP) gene, AFP (gene 174); assay: LTEA_HepaRG_AFP: Life Technologies and Expression Analysis (LTEA) Assay for Alpha-fetoprotein (AFP) gene using HepaRG (AID 2283472)
Procedure, shortened: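 AFP transcript measured by TaqMan qRT-PCR with three housekeeping genes for normalization, after 48 h chemical treatment of HepaRG cells (top 100 uM, half-log steps, 0.5% DMSO). Gain or loss fitted against vehicle.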

[11] = read-out: Apolipoprotein A-V (APOA5) gene, APOA5 (gene 116519); assay: LTEA_HepaRG_APOA5: Life Technologies and Expression Analysis (LTEA) Assay for Apolipoprotein A-V (APOA5) gene using HepaRG (AID 2283474)
Procedure, shortened: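 HepaRG, 48 h chemical exposure in serum-free induction medium, 8-pt half-log series (top 100 uM), 0.5% DMSO vehicle, duplicates. Readout: APOA5 mRNA by qRT-PCR, housekeeping-normalized; bidirectional fit vs DMSO baseline.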

[12] = read-out: Apoptosis regulator Bcl-2 (Homo sapiens) (UniProt P10415); assay: LTEA_HepaRG_BCL2: Life Technologies and Expression Analysis (LTEA) Assay for Bcl-2 gene using HepaRG (AID 2283475)
Procedure, shortened: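 qRT-PCR of BCL2 transcript, normalized to three housekeeping genes (ACTB, GAPDH, POLR2A), after 48 h chemical exposure of HepaRG cells; concentrations top 100 uM with half-log dilutions, 0.5% DMSO vehicle, duplicates; changes up or down fitted relative to vehicle.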

[13] = read-out: Bcl-2 (BID) gene, BID (gene 637); assay: LTEA_HepaRG_BID: Life Technologies and Expression Analysis (LTEA) Assay for Bcl-2 (BID) gene using HepaRG (AID 2283476)
Procedure, shortened: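 Duplicate 48 h treatments of HepaRG cells in serum-free induction medium spanned 100 uM downward in half-log steps, 0.5% DMSO. Transcript change quantified by qRT-PCR against three housekeeping genes, fitted up or down versus DMSO.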

Caspase-3 (Homo sapiens) = Caspase-3 (Homo sapiens) (UniProt P42574); assay: LTEA_HepaRG_CASP3: Life Technologies and Expression Analysis (LTEA) Assay for cysteine-aspartic acid protease (CASP3) using HepaRG (AID 2283477)
Sequence of Caspase-3 (Homo sapiens) (P42574 whole entry, looked up): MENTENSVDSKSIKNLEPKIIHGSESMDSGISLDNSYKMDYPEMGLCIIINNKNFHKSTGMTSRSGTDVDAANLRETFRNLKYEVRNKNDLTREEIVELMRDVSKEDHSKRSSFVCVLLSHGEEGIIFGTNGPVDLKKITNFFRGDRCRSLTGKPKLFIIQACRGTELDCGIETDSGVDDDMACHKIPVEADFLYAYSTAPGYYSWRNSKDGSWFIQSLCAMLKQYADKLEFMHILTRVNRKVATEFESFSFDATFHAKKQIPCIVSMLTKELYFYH
Procedure, shortened: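 HepaRG, 48 h exposure, 8 conc. (top 100 uM, half-log steps, duplicate), 0.5% DMSO vehicle; qRT-PCR of CASP3 transcript, housekeeping-normalised (ACTB/GAPDH/POLR2A); bidirectional curve fit vs DMSO baseline.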

[14] = read-out: Cytochrome P450 (CYP24A1), CYP24A1 (gene 1591); assay: LTEA_HepaRG_CYP24A1: Life Technologies and Expression Analysis (LTEA) Assay for Cytochrome P450 (CYP24A1) using HepaRG (AID 2283478)
Procedure, shortened: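 qRT-PCR read-out: CYP24A1 transcript levels normalized to three housekeeping genes, bidirectional curve fits against 0.5% DMSO baseline. Human HepaRG cells treated 48 h with chemicals at eight concentrations from 100 uM in half-log steps.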

[15] = read-out: Cytochrome P450 (CYP1A2), CYP1A2 (gene 1544); assay: LTEA_HepaRG_CYP1A2: Life Technologies and Expression Analysis (LTEA) Assay for Cytochrome P450 (CYP1A2) using HepaRG (AID 2283479)
Procedure, shortened: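 HepaRG, 48 h exposure, top 100 uM, half-log 8-pt, 0.5% DMSO vehicle, duplicates. Readout: TaqMan qRT-PCR of CYP1A2 mRNA, housekeeping-normalized (ACTB/GAPDH/POLR2A). Gain/loss fit relative to DMSO baseline.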

[16] = read-out: cysteine-aspartic acid protease (CASP8), CASP8 (gene 841); assay: LTEA_HepaRG_CASP8: Life Technologies and Expression Analysis (LTEA) Assay for cysteine-aspartic acid protease (CASP8) using HepaRG (AID 2283480)
Procedure, shortened: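 qRT-PCR readout of CASP8 mRNA, normalized to three housekeeping genes, after 48 h chemical exposure of HepaRG cells; 8-point half-log series, top 100 uM, 0.5% DMSO vehicle. Bidirectional curve fitting against DMSO baseline.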

[17] = read-out: Cytochrome P450 2C19 (Homo sapiens) (UniProt P33261); assay: LTEA_HepaRG_CYP2C19: Life Technologies and Expression Analysis (LTEA) Assay for CYP2C19 using HepaRG (AID 2283482)
Procedure, shortened: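 HepaRG, 48 h chemical exposure, 8-pt half-log series from 100 uM in 0.5% DMSO, duplicates. Readout: CYP2C19 mRNA by TaqMan qRT-PCR, housekeeping-normalized. Bidirectional fit vs DMSO baseline; phenobarbital 1mM as induction control.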

BCL2L11 (gene 10018) = assay: LTEA_HepaRG_BCL2L11: Life Technologies and Expression Analysis (LTEA) Assay for Bcl-2 (BCL2L11) gene using HepaRG (AID 2283473)
Procedure, shortened: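 HepaRG, 48 h exposure, 8-pt half-log series from 100 uM in 0.5% DMSO, duplicates; qRT-PCR (Fluidigm TaqMan) for BCL2L11, housekeeping-normalized; bidirectional curve fit relative to DMSO baseline.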

[18] = read-out: Cytochrome P450 (CYP2B6), CYP2B6 (gene 1555); assay: LTEA_HepaRG_CYP2B6: Life Technologies and Expression Analysis (LTEA) Assay for Cytochrome P450 (CYP2B6) using HepaRG (AID 2283481)
Procedure, shortened: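 Read-out is CYP2B6 mRNA by TaqMan qRT-PCR, normalized to three housekeeping genes and fitted bidirectionally against 0.5% DMSO baseline. Human HepaRG cells received test chemicals for 48 h, top concentration 100 uM, half-log dilutions.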

Measured: AC50

Sequence of Apoptosis regulator Bcl-2 (Homo sapiens) (P10415 whole entry, looked up): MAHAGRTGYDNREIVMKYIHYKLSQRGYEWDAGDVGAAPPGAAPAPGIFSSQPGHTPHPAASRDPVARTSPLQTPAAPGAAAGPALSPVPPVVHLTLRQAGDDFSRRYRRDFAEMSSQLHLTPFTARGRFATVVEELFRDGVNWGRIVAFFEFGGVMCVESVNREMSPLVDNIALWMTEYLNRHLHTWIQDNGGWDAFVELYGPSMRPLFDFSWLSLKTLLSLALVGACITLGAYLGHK
Sequence of Cytochrome P450 2C19 (Homo sapiens) (P33261 whole entry, looked up): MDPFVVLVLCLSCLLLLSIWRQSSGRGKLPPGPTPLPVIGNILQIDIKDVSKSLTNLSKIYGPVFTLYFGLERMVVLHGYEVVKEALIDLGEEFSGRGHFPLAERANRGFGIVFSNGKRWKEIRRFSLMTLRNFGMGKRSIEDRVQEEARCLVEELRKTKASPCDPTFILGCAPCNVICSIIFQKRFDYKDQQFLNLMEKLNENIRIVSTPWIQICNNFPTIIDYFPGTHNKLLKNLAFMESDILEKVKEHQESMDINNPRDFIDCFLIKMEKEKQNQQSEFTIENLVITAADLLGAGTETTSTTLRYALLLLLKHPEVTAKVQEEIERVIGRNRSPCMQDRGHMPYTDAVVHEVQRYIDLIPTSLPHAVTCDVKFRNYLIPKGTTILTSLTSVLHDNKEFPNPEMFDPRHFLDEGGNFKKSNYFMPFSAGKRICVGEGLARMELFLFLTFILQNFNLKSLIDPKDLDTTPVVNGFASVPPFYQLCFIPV
Sequence of Broad substrate specificity ATP-binding cassette transporter ABCG2 (Homo sapiens) (Q9UNQ0 whole entry, looked up): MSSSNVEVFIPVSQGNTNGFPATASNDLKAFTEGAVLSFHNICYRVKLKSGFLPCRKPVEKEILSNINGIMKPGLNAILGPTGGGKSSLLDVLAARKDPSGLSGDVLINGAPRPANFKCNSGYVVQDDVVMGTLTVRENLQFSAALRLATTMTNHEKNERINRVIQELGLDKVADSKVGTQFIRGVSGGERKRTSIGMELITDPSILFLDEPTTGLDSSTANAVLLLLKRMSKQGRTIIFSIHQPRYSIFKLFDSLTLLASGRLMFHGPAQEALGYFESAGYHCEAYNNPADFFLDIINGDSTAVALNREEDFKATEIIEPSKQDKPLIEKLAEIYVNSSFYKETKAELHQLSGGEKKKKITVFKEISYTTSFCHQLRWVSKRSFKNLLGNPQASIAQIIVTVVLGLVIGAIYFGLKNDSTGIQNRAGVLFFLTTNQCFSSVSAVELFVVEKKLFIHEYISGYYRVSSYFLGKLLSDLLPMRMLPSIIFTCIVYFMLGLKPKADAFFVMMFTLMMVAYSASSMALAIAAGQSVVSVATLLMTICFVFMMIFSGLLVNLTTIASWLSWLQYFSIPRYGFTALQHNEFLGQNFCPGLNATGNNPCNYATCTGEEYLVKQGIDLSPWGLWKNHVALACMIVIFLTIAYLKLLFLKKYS

Cc1cn([C@H]2C=C[C@@H](CO)O2)c(=O)[nH]c1=O
not listed: BCL2L11 (gene 10018) | [18]
inactive: all other assays above

Oc1ccccc1O
not listed: [10]
inactive: all other assays above

O=C1NC(=O)C(c2ccccc2)(c2ccccc2)N1
active: [2] 50 µM | [15] 50 µM | [17] 14.1 µM
not listed: [11] | BCL2L11 (gene 10018) | [18]
inactive: all other assays above

CCCC[C@H]1CN(CC2CCOCC2)C(=O)OC12CCN(C1(C)CCN(C(=O)c3c(C)ncnc3C)CC1)CC2
not listed: [11] | [15] | BCL2L11 (gene 10018)
inactive: all other assays above

CC(C)c1cccc(C(C)C)c1NC(=O)NS(=O)(=O)c1cc(C(C)(C)O)co1
active: [2] 3.34 µM | [3] 12.6 µM | [17] 8.04 µM
not listed: [15] | BCL2L11 (gene 10018) | [18]
inactive: all other assays above

COc1ccc(C(=O)Nc2nc3ccccc3c(NCc3ccccc3)c2C#N)cc1
active: [1] 13.3 µM | [3] 17.4 µM | [4] 16.5 µM | [5] 13.3 µM | [10] 21.7 µM | [14] 7.21 nM | [17] 22.1 µM
not listed: [11] | [15] | BCL2L11 (gene 10018) | [18]
inactive: all other assays above

CCCCC(CC)CO (centres undefined)
not listed: [10] | [15] | [18]
inactive: all other assays above

C/C=C/C=C/C(=O)O
not listed: [15] | BCL2L11 (gene 10018)
inactive: all other assays above
